Screens deposited in PubChem BioAssay by several laboratories.
FAK inh: inhibitors of human focal adhesion kinase | Q05397 | biochemical FAK kinase activity assay | inhibition, %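 (tested at 7 µM)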 | actives 0.84% (n = 97,000) | AID 727;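 further: 0% = DMSO and 100% = reference compound high control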
Target sequence (Q05397 whole entry, looked up): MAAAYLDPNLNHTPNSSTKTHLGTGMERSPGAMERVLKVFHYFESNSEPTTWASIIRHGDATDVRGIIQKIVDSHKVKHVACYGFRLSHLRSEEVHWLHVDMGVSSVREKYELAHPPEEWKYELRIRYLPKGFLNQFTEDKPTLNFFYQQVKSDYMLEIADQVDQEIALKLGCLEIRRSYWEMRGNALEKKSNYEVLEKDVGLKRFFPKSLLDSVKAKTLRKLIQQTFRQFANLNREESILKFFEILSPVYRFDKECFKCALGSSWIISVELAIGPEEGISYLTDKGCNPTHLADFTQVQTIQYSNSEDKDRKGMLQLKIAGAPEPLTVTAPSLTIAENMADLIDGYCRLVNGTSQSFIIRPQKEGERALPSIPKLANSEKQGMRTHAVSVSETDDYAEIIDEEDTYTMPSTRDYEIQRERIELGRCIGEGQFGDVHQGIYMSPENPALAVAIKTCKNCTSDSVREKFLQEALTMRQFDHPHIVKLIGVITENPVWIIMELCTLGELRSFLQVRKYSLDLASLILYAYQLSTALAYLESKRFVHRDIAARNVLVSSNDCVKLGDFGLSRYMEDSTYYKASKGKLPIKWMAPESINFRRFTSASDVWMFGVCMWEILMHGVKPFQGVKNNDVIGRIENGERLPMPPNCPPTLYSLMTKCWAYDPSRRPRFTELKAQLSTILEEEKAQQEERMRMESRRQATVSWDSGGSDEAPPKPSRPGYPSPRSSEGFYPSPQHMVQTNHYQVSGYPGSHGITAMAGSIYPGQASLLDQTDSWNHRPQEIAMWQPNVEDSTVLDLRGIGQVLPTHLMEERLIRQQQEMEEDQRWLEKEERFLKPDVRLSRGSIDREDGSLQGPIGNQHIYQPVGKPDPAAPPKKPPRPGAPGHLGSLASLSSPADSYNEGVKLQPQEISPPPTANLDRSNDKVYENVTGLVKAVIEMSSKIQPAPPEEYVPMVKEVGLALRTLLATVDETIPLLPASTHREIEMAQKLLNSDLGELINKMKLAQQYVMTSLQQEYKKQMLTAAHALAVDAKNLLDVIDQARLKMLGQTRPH
HUVEC tox IL1B: toxic to HUVEC cells under IL-1B stimulation. HUVEC cell count loss, Hoechst imaging, IL-1B stimulated. cell count reduction, % at 2 µM. actives 0.41% (n = 94,000);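 active means cell count reduction more than 3 SD above the screen-wide mean, cut at about 70% in these data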;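 further: normalized per plate to untreated control cells as the no-loss baseline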
IL1B NFkB pot: enhances IL-1B driven NFkB nuclear translocation; actives 0.3% (n = 94,000); activation, % at 2 µM; AID 819; HUVEC IL-1B NFkB p65 nuclear translocation imaging;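 active means activation above 40%, about the mean plus 3 SD, also judged a hit on visual image review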;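 further: percent activation is computed from the nuclear over cytoplasmic p65 intensity ratio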
Pyk2 oligo antag: antagonists of human Pyk2 oligomerization. Q14289. AID 1347419. z-score (the deposit names both 25 µM and 10 µM). actives 0.83% (n = 99,000). Q293 cells, Pyk2 FERM NanoBiT luminescence; active compounds read low;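 active means Z-score of -3 or lower, scaled per plate to the spread of control and sample wells; inactive means z-score above -3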;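 further: negative z-score means lost luminescence so less FERM oligomerization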
JNK3 inh: JNK3 (human) kinase inhibition | P53779 | purified JNK3 kinase activity, HTS | inhibition, % at 8 µM | actives 0.61% (n = 60,000) | AID 746; in the data active means inhibition above about 17%;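 further: 0% = DMSO and 100% = reference inhibitor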
NFkB transloc inh: blocks IL-1B driven NFkB nuclear translocation in HUVEC cells; HUVEC IL-1B NFkB p65 nuclear translocation imaging; inhibition, % at 2 µM; actives 0.43% (n = 94,000);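 active means inhibition above about 30% together with a positive call from visual inspection of the well image, limit read from the data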;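 further: nuclear over cytoplasmic p65 intensity ratio measured by imaging; 0% = IL-1B stimulated DMSO wells and 100% = unstimulated DMSO wells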
FAK inh conf: confirmation of human focal adhesion kinase (FAK) inhibitors | shares compounds with FAK inh | FAK kinase biochemical inhibition assay | inhibition, % at 7 µM | actives 28% (n = 750) | AID 794
Active calls of the source: *; nt = not tested or not shown. Sampled rows, rich in hits. Any-hit rate of the full collection: about 2.4%. Unless noted, no stated cut-off is given here; in the data, active means inhibition above about 19%; inactive means the rest.

SMILES	FAK inh	HUVEC tox IL1B	IL1B NFkB pot	Pyk2 oligo antag	JNK3 inh	NFkB transloc inh	FAK inh conf
CC1=C([N+](=O)[O-])C(c2ccccc2)C2=C(N1)c1ccccc1C2=O (centres undefined)	25*	-20	9	-1.4	nt	-9	15
Cc1cc(-c2ccccc2)nc(N(C)NC(=O)c2ccc(Cl)cc2)c1S(C)(=O)=O	0	nt	nt	-0.84	nt	nt	nt
O=C(NCCc1c[nH]c2ccccc12)C1CCN(c2nnc(N3CCCC3=O)s2)CC1	36*	-15	1	-0.85	0	-1	31*
O=Cc1cc2ccccc2nc1SCc1ccc(Cl)cc1	1	56	5	-1.6	nt	-5	nt
CCNC(=O)c1ccccc1NC(=O)c1cccc(S(=O)(=O)N2CCC(C)CC2)c1	-6	-6	3	-2.9	-4	-3	nt
Cc1ccc(Nc2cc(C)nn2-c2nc(C)cc(C)n2)cc1	-2	11	23	-0.83	-2	-23	nt
Cc1ccc2nc(CCc3nc4ccc(C)cc4o3)oc2c1	-7	-7	13	0.46	7	-13	nt
CC(C)(C)c1nc(SCC(=O)NCc2ccco2)c2ccccc2n1	38*	-19	18	0.41	-3	-18	17
Cc1ccc(C(=O)NNC(=O)CSc2nnc3c(n2)[nH]c2ccc(F)cc23)cc1	69*	0	8	-0.06	nt	-8	39*
COc1cc(C(=O)NCc2cn3cccc(C)c3n2)cc(OC)c1OC	-2	30	13	nt	-2	-13	nt
O=C(Nc1ccc(F)cc1)Nc1nnc(-c2ccncc2)s1	30*	-25	-1	-1.8	nt	1	7
C=COC(=O)CSc1snc(SCC(=O)OC)c1C#N	0	44	9	0.52	1	-9	nt
CCN(CC)C(=O)C1CCCN(c2ccc([N+](=O)[O-])cc2/C=N/NC(=O)c2cccc(Br)c2)C1 (centres undefined)	14	8	2	-0.39	nt	-2	nt
CC(C)Cn1c(SCc2nnc(-c3cccs3)o2)nc(O)cc1=O	nt	nt	nt	0.78	1	nt	nt
COc1ccc(-n2cnnc2SCC(=O)Nc2cc(C(C)(C)C)nn2-c2ccccc2)cc1	23*	10	-4	0.82	nt	4	12
NNc1nc(-c2ccccc2)cc(-c2ccccc2O)n1	3	0	-7	-0.8	nt	7	nt
CCN(CC)S(=O)(=O)c1ccc(N=Nc2c(C)[nH]n(C(N)=S)c2=O)cc1	-3	-16	-9	-1.1	nt	9	nt
Cc1cccnc1NC(=O)Cn1nc(C)c([N+](=O)[O-])c1C	2	-19	21	-0.1	nt	-21	nt
COC(=O)c1ccc(C2C(C(C)=O)=C(C)Nc3ncnn32)cc1 (centres undefined)	2	-13	-2	nt	1	2	nt
O=C(NC1CCCCCC1)c1ccc(CN2CCOCC2)cc1	-7	-8	3	-0.27	nt	-3	nt
COc1ccccc1NC(=O)N1CCC(c2nc3cc(C)c(C)cc3[nH]2)CC1	1	5	-1	0.2	nt	1	nt
CCC1CCCCN1c1nc2c(c(=O)n(C)c(=O)n2C)n1CCSc1nc2ccccc2o1 (centres undefined)	nt	nt	nt	nt	7	nt	nt
CCOC(=O)c1cnc2ccc(C)cc2c1Nc1ccc(N2CCOCC2)cc1	51*	2	9	-3*	nt	-9	22*
O=C1C(c2ccnc3ccccc23)=C(O)c2ccccc21	31*	-11	17	-0.94	nt	-17	27*
COc1ccccc1CNC(=O)COC(=O)c1cc(-c2ccco2)nc2ccccc12	45*	-16	6	0.95	nt	-6	24*
SMILES	FAK inh	HUVEC tox IL1B	IL1B NFkB pot	Pyk2 oligo antag	JNK3 inh	NFkB transloc inh	FAK inh conf
COc1cccc(C2CC(c3ccccc3OC)n3nc(N)nc3N2)c1 (centres undefined)	-2	-48	8	nt	7	-8	nt
COCCNC(=O)C(c1ccc(C)o1)N(C(=O)c1snc(C(N)=O)c1N)c1cc(C)cc(C)c1 (centres undefined)	23*	-12	-4	-2.3	1	4	8
C/C(O)=c1/ccc2cccc3nc(C)nc1c23	24*	30	-7	-0.71	-10	7	7
CCC(Sc1n[nH]c(=O)[nH]c1=O)C(=O)OCc1ccccc1 (centres undefined)	-2	9	-10	0.69	nt	10	nt
CCOC(=O)c1cnc2cc(Cl)c(OC)cc2c1NCC1CCCO1 (centres undefined)	20*	3	-9	-2.2	4	9	6
Nc1ccc(-c2nc3c(Cl)cc(N)cc3[nH]2)cc1	25*	31	12	-0.81	-36	-12	4
Cc1oc2c(c1C(=O)c1ccccc1)C(=O)C(=O)c1ccccc1-2	30*	-26	9	-2.2	nt	-9	22*
O=[N+]([O-])c1cccc(/C=C/c2nc3ccc([N+](=O)[O-])cc3[nH]2)c1	34*	8	-1	-2	nt	1	21*
Cc1ccc([N+](=O)[O-])cc1N=C(c1cccc(Br)c1)N1CCOCC1	-1	-10	-7	0.05	nt	7	nt
CCC(=O)Nc1nnc(Sc2ccc(N(C)C)cc2)s1	21*	9	-3	0.37	1	3	1
Cn1c(=O)oc2cc(S(=O)(=O)N3CCCC(C(=O)NCCN4CCOCC4)C3)ccc21 (centres undefined)	-7	-11	6	nt	1	-6	nt
O=c1c2ccccc2nc(SCc2cn3ccsc3n2)n1-c1ccccc1	-1	-5	13	-2	12	-14	nt
CCC1CCCCN1S(=O)(=O)c1ccc(C(=O)Nc2nnc(-c3cccs3)o2)cc1 (centres undefined)	-4	-8	-1	-2.9	1	1	nt
Cc1cc2ncn(S(=O)(=O)N(C)C)c2cc1C	19*	2	3	0.91	nt	-3	5
CS(=O)(=O)N(CC(=O)N1CCOCC1)Cc1ccccc1	35*	-21	-3	0	-2	3	1
O=C(N/N=C/c1cccc(F)c1)c1cc(-c2ccco2)nc2ccccc12	68*	-23	1	1.1	nt	-1	36*
COc1ccccc1NC(=O)CN(c1ccc(C)cc1)S(=O)(=O)c1c(C)n[nH]c1C	7	-3	5	-2.8	0	-4	nt
CCCCN(Cc1ccccc1)C(=O)c1cnc2n(c1=O)CCS2	-1	6	8	0.49	8	-6	nt
Cc1ccc(OC(=O)c2cccc(C(=O)Oc3ccc(C)cc3)n2)cc1	3	35	-4	0.82	nt	4	nt
O=C1CCCC2=C1C(c1ccc(Cl)cc1)C1C(=O)c3ccccc3C1=N2 (centres undefined)	23*	-8	0	-2.9	nt	0	6
CCOC(=O)CNC(=O)c1sc2ncnc(N3CCc4ccccc4C3)c2c1C	42*	-25	7	0.13	nt	-7	33*
COC(=O)c1ccc2nc(C)c(C)nc2c1	2	4	2	0.26	nt	-2	nt
CCOC(=O)C1=C(c2ccccc2)OC(N)=C(C#N)C1C1CCCCC1 (centres undefined)	24*	-126	-19	-2.9	nt	19	21*
Clc1cccc(Cl)c1Cn1c(-c2cccnc2Cl)nc2ccccc21	-5	-46	8	-2.2	nt	-8	nt
Cc1cc(OCC(=O)Nc2ccc(N3CCCC3)cc2)cc(C)c1Cl	33*	4	2	-1.1	nt	-2	17
Cn1c(=O)[nH]c(=O)c2c1nc(Br)n2CCCSc1nc2ccccc2o1	19*	-7	16	-0.51	-6	-16	1
Cn1c2ccccc2c(=O)n2c(=O)c3ccccc3cc12	31*	-11	17	nt	3	-17	47*
